High-throughput results as filed in PubChem BioAssay.
Hits are enriched below; roughly 3.4% of the tested compounds scored in any of these assays.
TEAD-YAP inh: TEAD-YAP interaction inhibition. inhibition, % at 9.12 µM. AID 1259422. HEK-TIYL cells, TEAD-Gal4/YAP UAS-luciferase luminescence. 1.4% of 640,000 active; in the data active means inhibition above about 32%;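 further: 0% = median of test compound wells and 100% = reference inhibitor wells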
FBW7 activator: activators of human E3 ligase FBW7; Q969H0; AlphaScreen FBW7–phospho-cyclin E peptide binding, activator screen; normalized activity (activation), % at 26.1 µM; 0.13% of 650,000 active; in the data active means normalized activity above about 1.9%;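 further: purified mutant Fbw7 with reduced substrate affinity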
GPR151 ag: human GPR151 activation | Q8TDV0 | activation, % at 11.2 µM | AID 1508602 | 1% of 650,000 active | PathHunter beta-arrestin GPR151 cells, luminescence; in the data active means activation above about 4.9%;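 further: 0% = median of compound wells and 100% = cells with positive control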
MITF inh: human MITF inhibition, primary screen. O75030. AlphaScreen MITF homodimerization, bead proximity signal. inhibition, % at 2.6 µM. 0.91% of 650,000 active; in the data active means inhibition above about 50%;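 further: 0% = vehicle wells with protein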
GPR151 conf act: confirmation of human GPR151 activators; activation, % at 11.2 µM; AID 1508609; shares compounds with GPR151 ag; 6,700 tested, under 10 active; GPR151 PathHunter beta-arrestin cells, luminescence, 90 min; % of EA-reagent control over plate median;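 active means mean percent activation across replicates above the confirmation screen cutoff of 4.91%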
GPR119 counter: counter-screen for GPR151 activators: effect on human GPR119 | shares compounds with GPR151 ag | GPR119 PathHunter beta-arrestin cells, luminescence, 90 min; 0 = compound-well median, 100 = enzyme-acceptor control | activation, % at 11.2 µM | 0.3% of 6,700 active | AID 1508611;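 active means mean percent activation in the counterscreen above 29.09%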;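 further: counterscreen on off-target GPR119 to flag nonselective hits from the GPR151 activator screen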
Target sequence (Q8TDV5 whole entry, looked up): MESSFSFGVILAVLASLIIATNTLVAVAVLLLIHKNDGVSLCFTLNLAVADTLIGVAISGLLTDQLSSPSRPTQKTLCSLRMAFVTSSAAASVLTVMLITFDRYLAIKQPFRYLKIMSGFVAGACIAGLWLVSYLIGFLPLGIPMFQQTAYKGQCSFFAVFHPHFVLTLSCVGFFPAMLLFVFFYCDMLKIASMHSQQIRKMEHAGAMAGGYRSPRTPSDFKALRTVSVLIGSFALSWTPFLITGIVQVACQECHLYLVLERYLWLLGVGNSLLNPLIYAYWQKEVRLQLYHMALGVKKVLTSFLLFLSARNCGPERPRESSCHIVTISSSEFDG
Starred values were filed as active, the others as inactive; / = not tested or not shown; ! = repeats disagree.

SMILES	TEAD-YAP inh	FBW7 activator	GPR151 ag	MITF inh	GPR151 conf act	GPR119 counter
Cc1ccc(-c2csc3nc[nH]c(=O)c23)cc1	-2	0	-2	-13	/	/
O=C(O)Cc1ccc2ccccc2c1Br	-14	0	2	-7	/	/
CN(C)CCCNc1ncnc2sc3c(c12)CCCC3	-7	0	2	-22	/	/
Cc1ccc(-c2nc3cc(NC(=O)c4cc(Cl)ccc4Cl)ccc3o2)cc1Br	-13	0	0	-4	/	/
CCOc1ccc(NC(=O)N2CCC(Cn3cnc4cc(C)c(C)cc43)CC2)cc1	10	0	5.8*	7	1	4
CC(C)n1c(-c2csc3ccccc23)nc2c(Nc3ccccc3)ncnc21	-44	0	1	13	/	/
CCOC(=O)C1CCN(S(=O)(=O)c2cc(Br)cnc2N)CC1	12	0	3	-2	/	/
CCS(=O)(=O)N1CCN(Cc2ccc(OC)c(Br)c2)CC1	7	0	1	44	/	/
O=C1NCC2=C1C(c1ccc(Br)cc1)Nc1ccccc1N2 (stereo not given)	5	0	5.5*	8	0	11
COc1ccccc1-c1ocnc1C(=O)Nc1ccccc1C(=O)N1CCCC1	7	0	0	7	/	/
CCCOc1ccc(C2NC(=O)NC(C)=C2C(=O)OC2CCCCCC2)cc1 (stereo not given)	2	0	1	-13	/	/
COc1ccccc1Cn1c(=O)c2cccnc2n(CC(=O)Nc2ccccc2)c1=O	1	0	7.0*	0	-1	-8
CC(=O)NCc1ccc(C(=O)COC(=O)c2ccc(C(C)(C)C)cc2)o1	0	0	0	-7	/	/
O=C(CCN1C(=O)c2ccccc2C1=O)Nc1cc([N+](=O)[O-])ccc1O	3	0	5.8*	-14	0	10
CN(C)CC(C)(C)CN(CCC#N)S(=O)(=O)c1cccc2nsnc12	-1	0	5.0*	14	0	0
CCC(C(=O)N1CCCCC1)n1ncn2c(cc3occc32)c1=O (stereo not given)	-6	0	5.7*	6	0	6
Cc1csc(S(=O)(=O)N2CCC(CO)(Cc3ccccc3Cl)CC2)c1	-10	0	27*	-3	-1	-7
Cc1ccc(S(=O)(=O)NC(=O)c2cccc(Br)c2)cc1	-3	0	2	-4	/	/
COc1ccc(C2C=C(c3ccc(Cl)cc3)Nc3nc4ccccc4n32)cc1OC (stereo not given)	-83	0	1	-6	/	/
CCCCCOc1ccc(NC(=O)C(C)C)cc1	-68	0	14*	-11	0	-2
CC(C)CC1(C)NC(=O)N(Cc2nnc(-c3ccccc3Br)o2)C1=O (stereo not given)	-7	0	7.0*	3	1	1
O=C(COc1ccc(C(=O)NCCc2ccccc2)cc1)Nc1ccccc1F	2	0	28*	13	-1	-5
CN1NC2(CCCC2)NC1=S	-5	0	1	-7	/	/
CCN(CC)C(=O)C1=CC2([N+](=O)[O-])CN(CC(=O)O)CC([N+](=O)[O-])(C1)C2 (stereo not given)	-1	0	2	9	/	/
CC(C)OC(=O)CC(NC(=O)OC(C)(C)C)c1ccccc1 (stereo not given)	/	0	8.1*	10	0	7
SMILES	TEAD-YAP inh	FBW7 activator	GPR151 ag	MITF inh	GPR151 conf act	GPR119 counter
Cc1c(C(=O)NCc2ccc(Cl)cc2)sc2ncn(CC(=O)N3CCN(c4ccccn4)CC3)c(=O)c12	7	0	-1	11	/	/
CCOC(=O)CCNC(=O)N1CCCC(N(C)CCc2ccccn2)C1 (stereo not given)	-3	0	5.4*	-2	1	-2
Cc1ccc(S(=O)(=O)N2CCCc3ccccc32)cc1C	2	0	0	2	/	/
CCC(C)N(C(=O)c1csnn1)C(C(=O)NCc1ccc(F)cc1)c1ccco1 (stereo not given)	-11	1	7.2*	-5	1	4
c1ccc(-n2ncc3c(Nc4cccc5c4CCCC5)ncnc32)cc1	-1	0	4	5	/	/
COc1ccc(C=O)cc1OS(=O)(=O)c1ccc(Cl)cc1	25	0	-1	4	/	/
N#C/C(=C/c1ccc(-c2cccc(C(F)(F)F)c2)o1)C(=O)N1CCOCC1	-7	0	2	7	/	/
